Test results from PubChem BioAssay (NCI).
The panel holds about 83,000 compounds, 20% with a hit somewhere; the sample as a whole holds those more often.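 Interpretation: 100, growth as untreated; towards 0, rising growth inhibition; 0, no net growth; 0 to -100, cell death. Compounds scoring below 10 were considered active.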 The source made the active and inactive calls.

How the values were obtained:
Assay in all cases: NCI-60 one-dose screen, 48 h (100 = growth as untreated, 0 = no growth, -100 = all killed)
Details in all cases: 10 µM unless noted
SR leukemia = system: SR leukemia
RPMI-8226 leukemia = system: RPMI-8226 leukemia
OVCAR-8 ovarian = system: OVCAR-8 ovarian
OVCAR-5 ovarian = system: OVCAR-5 ovarian
OVCAR-4 ovarian = system: OVCAR-4 ovarian
SK-OV-3 ovarian = system: SK-OV-3 ovarian
IGROV1 ovarian = system: IGROV1 ovarian
OVCAR-3 ovarian = system: OVCAR-3 ovarian
HS 578T breast = system: HS 578T breast
NCI/ADR-RES ovarian = system: NCI/ADR-RES ovarian
T-47D breast = system: T-47D breast
BT-549 breast = system: BT-549 breast
MDA-MB-435 melanoma = system: MDA-MB-435 melanoma
SW-620 colon = system: SW-620 colon
MCF7 breast = system: MCF7 breast
HCT-116 colon = system: HCT-116 colon
HCC-2998 colon = system: HCC-2998 colon
KM12 colon = system: KM12 colon
MDA-MB-468 breast = system: MDA-MB-468 breast

Measured: growth

Cc1cnc2ccc(Oc3ccccc3-c3ccccc3)nn12
inactive: SR leukemia 89.3% | RPMI-8226 leukemia 106% | OVCAR-8 ovarian 103% | OVCAR-5 ovarian 111% | OVCAR-4 ovarian 112% | SK-OV-3 ovarian 178% | IGROV1 ovarian 105% | OVCAR-3 ovarian 120% | HS 578T breast 120% | NCI/ADR-RES ovarian 104% | T-47D breast 110% | BT-549 breast 107% | MDA-MB-435 melanoma 110% | SW-620 colon 124% | MCF7 breast 93% | HCT-116 colon 101% | HCC-2998 colon 113% | KM12 colon 107% | MDA-MB-468 breast 108%

COc1ccc(S(=O)(=O)Nc2ccc(-c3ccc4c(c3)NC(=O)/C4=C\c3ccc[nH]3)cc2)cc1OC
active: SR leukemia 8.03% | OVCAR-8 ovarian 1.66% | OVCAR-4 ovarian 8.08% | T-47D breast -21% | MCF7 breast -39% | MDA-MB-468 breast -56.2%
inactive: RPMI-8226 leukemia 39.4% | OVCAR-5 ovarian 18.5% | SK-OV-3 ovarian 27.1% | IGROV1 ovarian 29.3% | OVCAR-3 ovarian 57.2% | HS 578T breast 23.4% | NCI/ADR-RES ovarian 22.1% | BT-549 breast 13.3% | MDA-MB-435 melanoma 22% | SW-620 colon 16.1% | HCT-116 colon 19% | HCC-2998 colon 24.2% | KM12 colon 33.6%

Cc1nn(-c2ccccc2)c2ncn(CC(=O)N/N=C/c3ccccc3O)c(=O)c12
inactive: SR leukemia 13.3% | RPMI-8226 leukemia 45.4% | OVCAR-8 ovarian 19.7% | OVCAR-5 ovarian 63.2% | OVCAR-4 ovarian 39.4% | SK-OV-3 ovarian 37.7% | IGROV1 ovarian 40.6% | OVCAR-3 ovarian 18% | HS 578T breast 54.9% | NCI/ADR-RES ovarian 23.3% | T-47D breast 22.9% | BT-549 breast 56.5% | MDA-MB-435 melanoma 64.1% | SW-620 colon 43.5% | MCF7 breast 16.3% | HCT-116 colon 18.5% | HCC-2998 colon 36.2% | KM12 colon 25.8% | MDA-MB-468 breast 10.9%

Nc1nn2c(-c3cc4cc(Br)ccc4oc3=O)ccnc2c1N=Nc1ccccc1
active: SR leukemia 1.69% | OVCAR-8 ovarian -14.9% | OVCAR-4 ovarian -5.33% | SK-OV-3 ovarian -6.82% | HS 578T breast -20.7% | NCI/ADR-RES ovarian -16.7% | BT-549 breast -45.3% | HCT-116 colon 3.34%
inactive: RPMI-8226 leukemia 75.2% | OVCAR-5 ovarian 16.8% | IGROV1 ovarian 13.1% | OVCAR-3 ovarian 27.1% | T-47D breast 29.6% | MDA-MB-435 melanoma 71.2% | SW-620 colon 50.7% | MCF7 breast 20% | HCC-2998 colon 30.2% | KM12 colon 26.1% | MDA-MB-468 breast 46.2%

O=C(N/N=C/c1ccoc1)c1[nH]c2ccc(Br)cc2c1-c1ccccc1
active: SR leukemia -13.1% | RPMI-8226 leukemia 2.8% | OVCAR-8 ovarian -47.6% | OVCAR-5 ovarian -100% | OVCAR-4 ovarian -86.8% | SK-OV-3 ovarian -83.6% | IGROV1 ovarian -87.4% | OVCAR-3 ovarian -45.8% | HS 578T breast -28% | NCI/ADR-RES ovarian -72.5% | T-47D breast -74.7% | BT-549 breast -90.3% | MDA-MB-435 melanoma -96% | SW-620 colon -83.6% | MCF7 breast -70.3% | HCT-116 colon -75.8% | HCC-2998 colon -100% | KM12 colon -25.4% | MDA-MB-468 breast -88.5%

O=C1Nc2cc(-c3ccc(NS(=O)(=O)c4ccc(C(F)(F)F)cc4)cc3)ccc2/C1=C/c1ccc[nH]1
active: SR leukemia 4.6% | BT-549 breast -8.7% | MDA-MB-435 melanoma 9.69% | MCF7 breast 0.78% | HCT-116 colon 2.8% | MDA-MB-468 breast -26.2%
inactive: RPMI-8226 leukemia 26% | OVCAR-8 ovarian 57% | OVCAR-5 ovarian 45.1% | OVCAR-4 ovarian 31.5% | SK-OV-3 ovarian 57.7% | IGROV1 ovarian 61.3% | OVCAR-3 ovarian 39.8% | HS 578T breast 40.6% | NCI/ADR-RES ovarian 40.5% | T-47D breast 18.1% | SW-620 colon 33.3% | HCC-2998 colon 30.5% | KM12 colon 20.8%

CCCCC[C@@H]1C/C=C(\C)[C@@H](O)C(C)(C)C(=O)[C@@H](C)/C=C(\C)[C@@H]2C[C@H](O)C[C@](O)(CC(=O)O1)O2
active: RPMI-8226 leukemia 8.23% | MCF7 breast 7.53% | MDA-MB-468 breast -21.2%
inactive: SR leukemia 17.1% | OVCAR-8 ovarian 42.3% | OVCAR-5 ovarian 78% | OVCAR-4 ovarian 27.7% | SK-OV-3 ovarian 78.6% | IGROV1 ovarian 58.5% | OVCAR-3 ovarian 35.6% | HS 578T breast 47.7% | NCI/ADR-RES ovarian 19.7% | T-47D breast 13.5% | BT-549 breast 18.8% | MDA-MB-435 melanoma 24% | SW-620 colon 47.3% | HCT-116 colon 43% | HCC-2998 colon 57.1% | KM12 colon 44.6%

COc1ccc(OC)c(Cn2cc(C#N)c(N)c2C(=O)c2ccc(Br)cc2)c1
active: BT-549 breast -86.3% | MDA-MB-435 melanoma 0.655% | MDA-MB-468 breast 2.73%
inactive: SR leukemia 14.4% | RPMI-8226 leukemia 58% | OVCAR-8 ovarian 33.9% | OVCAR-5 ovarian 71.1% | OVCAR-4 ovarian 57.1% | SK-OV-3 ovarian 50.9% | IGROV1 ovarian 48.7% | OVCAR-3 ovarian 55.9% | HS 578T breast 45.2% | NCI/ADR-RES ovarian 23.2% | T-47D breast 35.6% | SW-620 colon 31.2% | MCF7 breast 27.9% | HCT-116 colon 24.3% | HCC-2998 colon 71.8% | KM12 colon 40%

Cc1ccc(C(=O)Nc2cc(-n3ccnc3)cc(C(F)(F)F)c2)cc1-n1cc(-c2cnc3cccnn23)nn1
inactive: SR leukemia 114% | RPMI-8226 leukemia 85.2% | OVCAR-8 ovarian 103% | OVCAR-5 ovarian 66.6% | OVCAR-4 ovarian 104% | SK-OV-3 ovarian 124% | IGROV1 ovarian 104% | OVCAR-3 ovarian 133% | HS 578T breast 94.9% | NCI/ADR-RES ovarian 115% | T-47D breast 113% | BT-549 breast 247% | MDA-MB-435 melanoma 63.4% | SW-620 colon 81.9% | MCF7 breast 101% | HCT-116 colon 55.1% | HCC-2998 colon 86.3% | KM12 colon 80.1% | MDA-MB-468 breast 121%

COc1cc2cc(C(=O)N3C[C@@H](CCl)c4c3cc(OC(=O)N(CCC(=O)N3CCN(C)CC3)[C@H]3CCSSC3)c3ccccc43)[nH]c2c(OC)c1OC
inactive: SK-OV-3 ovarian 10.8%
active: SR leukemia -22.9% | RPMI-8226 leukemia -5.04% | OVCAR-8 ovarian -49.8% | OVCAR-5 ovarian -4.73% | OVCAR-4 ovarian -11.9% | IGROV1 ovarian -16.7% | OVCAR-3 ovarian -55.8% | HS 578T breast -14.1% | NCI/ADR-RES ovarian -55.3% | T-47D breast 8.8% | BT-549 breast -81.1% | MDA-MB-435 melanoma -48.5% | SW-620 colon -42.4% | MCF7 breast -79.9% | HCT-116 colon -41.4% | HCC-2998 colon -94.3% | KM12 colon -29% | MDA-MB-468 breast -91.5%

COc1ccc(SC2c3cc(OC)ccc3Oc3nc(N)c(C#N)c(N)c32)cc1 (centres undefined)
inactive: SR leukemia 29.5% | RPMI-8226 leukemia 56.3% | OVCAR-8 ovarian 87% | OVCAR-5 ovarian 123% | OVCAR-4 ovarian 105% | SK-OV-3 ovarian 113% | IGROV1 ovarian 21.9% | OVCAR-3 ovarian 98.4% | HS 578T breast 81% | NCI/ADR-RES ovarian 91.1% | T-47D breast 77.4% | BT-549 breast 24.5% | MDA-MB-435 melanoma 87.5% | SW-620 colon 69.5% | MCF7 breast 49.2% | HCT-116 colon 78% | HCC-2998 colon 117% | KM12 colon 61.2% | MDA-MB-468 breast 98.6%

COc1ccc(-c2cc(C(=O)Oc3ccc(C=O)cc3OC)nn2-c2ccc(S(C)(=O)=O)cc2)cc1
inactive: SR leukemia 84.9% | RPMI-8226 leukemia 70.4% | OVCAR-8 ovarian 103% | OVCAR-5 ovarian 125% | OVCAR-4 ovarian 89.7% | SK-OV-3 ovarian 122% | IGROV1 ovarian 112% | OVCAR-3 ovarian 93.4% | HS 578T breast 112% | NCI/ADR-RES ovarian 101% | T-47D breast 92.2% | BT-549 breast 105% | MDA-MB-435 melanoma 98.3% | SW-620 colon 109% | MCF7 breast 84.5% | HCT-116 colon 98.3% | HCC-2998 colon 116% | KM12 colon 103% | MDA-MB-468 breast 107%

Nc1nn2c(-c3cc4cc(Br)ccc4oc3=O)ccnc2c1N=Nc1ccc(Br)cc1
inactive: SR leukemia 29.7% | RPMI-8226 leukemia 86.3% | OVCAR-8 ovarian 14.5% | OVCAR-5 ovarian 11.8% | OVCAR-4 ovarian 12.8% | SK-OV-3 ovarian 22.4% | HS 578T breast 28.3% | NCI/ADR-RES ovarian 14.1% | T-47D breast 29.2% | BT-549 breast 40.7% | MDA-MB-435 melanoma 69.5% | SW-620 colon 43.2% | MCF7 breast 39.5% | HCT-116 colon 16.2% | HCC-2998 colon 39.2% | KM12 colon 51.7% | MDA-MB-468 breast 39%
active: IGROV1 ovarian -16.1% | OVCAR-3 ovarian 5.27%

CC1CCc2c(sc3nc(SCC(=O)c4cccc(Br)c4)n(-c4ccccc4)c(=O)c23)C1 (centres undefined)
active: HCT-116 colon 2.87%
inactive: SR leukemia 22.3% | RPMI-8226 leukemia 58.8% | OVCAR-8 ovarian 19.2% | OVCAR-5 ovarian 47.8% | OVCAR-4 ovarian 30.6% | SK-OV-3 ovarian 58% | IGROV1 ovarian 33.7% | OVCAR-3 ovarian 55.7% | HS 578T breast 57.7% | NCI/ADR-RES ovarian 35.2% | T-47D breast 15.9% | BT-549 breast 78.5% | MDA-MB-435 melanoma 29.5% | SW-620 colon 28.5% | MCF7 breast 56.9% | HCC-2998 colon 60.6% | KM12 colon 89.6% | MDA-MB-468 breast 29.6%

COc1ccc(N=Nc2c(N)nn3c(-c4cc5ccccc5oc4=O)ccnc23)cc1
inactive: SR leukemia 21% | RPMI-8226 leukemia 72.8% | OVCAR-8 ovarian 38.8% | OVCAR-5 ovarian 68.5% | OVCAR-4 ovarian 70.8% | SK-OV-3 ovarian 57.8% | IGROV1 ovarian 29.4% | OVCAR-3 ovarian 74.3% | HS 578T breast 29.1% | NCI/ADR-RES ovarian 22.1% | T-47D breast 53.2% | BT-549 breast 29.5% | MDA-MB-435 melanoma 75.5% | SW-620 colon 31.3% | MCF7 breast 29% | HCT-116 colon 37.9% | HCC-2998 colon 38.1% | KM12 colon 51.1% | MDA-MB-468 breast 24.7%

O=C(Nc1ccc(-c2ccc3c(c2)NC(=O)/C3=C\c2ccc[nH]2)cc1)Nc1ccc(Cl)c(C(F)(F)F)c1
active: SR leukemia 6.31% | BT-549 breast 5.89% | MDA-MB-435 melanoma 3.54% | MCF7 breast 3.21% | HCT-116 colon 2.62% | MDA-MB-468 breast -18.4%
inactive: RPMI-8226 leukemia 30.3% | OVCAR-8 ovarian 50.5% | OVCAR-5 ovarian 51.2% | OVCAR-4 ovarian 28.9% | SK-OV-3 ovarian 68.3% | IGROV1 ovarian 61.7% | OVCAR-3 ovarian 29.1% | HS 578T breast 39% | NCI/ADR-RES ovarian 51.7% | T-47D breast 16.5% | SW-620 colon 27.6% | HCC-2998 colon 48.4% | KM12 colon 22.3%
